# Experimental data: PubChem BioAssay (NCATS)
# Results filed as inconclusive are left out. Active and inactive are the calls of the source. Calls come from the whole dose curve; as a rule, active = well fitted cell-killing curve with a large enough effect; inconclusive = small, poorly fitted or top-dose-only effect; inactive = flat fitted curve, though single readings scatter.
# Assay: Cell Viability - LYMP2-002 (AID 977);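 note: compound exposure lasted 24 h at 37 °C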
# Settings: LYMP2-002 lymphoblastoid cell viability, qHTS; series mostly up to 92.2 µM
# Method in brief: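 Human lymphoblastoid cells (2500/well) in complete medium were preincubated 5 hr at 37 C, then exposed to compounds for 24 hr at 37 C. Intracellular ATP was read by CellTiter-Glo luminescence; AC50 came from Hill-equation concentration-response fits.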
row,SMILES,outcome
1,CCCCCCCCCC(=O)O,inactive
2,O=C(O)CC(O)(CC(=O)O)C(=O)O,inactive
3,CN(C)Cc1ccccc1,inactive
4,COC(C)=O,inactive
5,C=Cc1ccccc1,inactive

# Assay: Cell Viability - LYMP2-006 (AID 978); note: nearly all actives have a fitted effect of over 60% in size
# Settings: LYMP2-006 lymphoblastoid cell viability, qHTS; series mostly up to 92.2 µM
# Method in brief: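 Human lymphoblastoid cells (LYMP2-006), 2500/well in complete medium, were treated with compound for 24 hr at 37 C. Cellular ATP was read by CellTiter-Glo luminescence after 30 min, and AC50 values came from Hill-equation fits of concentration-response data.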
row,SMILES,outcome
1,CCCCCCCCCC(=O)O,inactive
2,O=C(O)CC(O)(CC(=O)O)C(=O)O,inactive
3,CN(C)Cc1ccccc1,inactive
4,COC(C)=O,inactive
5,C=Cc1ccccc1,inactive

# Assay: Cell Viability - LYMP2-007 (AID 979);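 note: cells exposed to compound for 24 h before reading; nearly all actives have a fitted effect of over 60% in size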
# Settings: LYMP2-007 lymphoblastoid cell viability; series mostly up to 92.2 µM
# Method in brief: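 Measured via luciferase-based ATP quantitation: lymphoblastoid cells, 24 hr compound exposure at 37 C, AC50 from Hill fits.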
row,SMILES,outcome
1,CCCCCCCCCC(=O)O,inactive
2,CN(C)Cc1ccccc1,inactive
3,COC(C)=O,inactive
4,C=Cc1ccccc1,inactive

# Assay: Cell Viability - LYMP2-008 (AID 980); note: nearly all actives have a fitted effect of over 60% in size
# Settings: LYMP2-008 lymphoblastoid cell viability, qHTS; series mostly up to 92.2 µM
# Method in brief: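 Measured: ATP-dependent luminescence, proportional to viable cell number, in human lymphoblastoid cells treated 24 hr with compound in complete culture medium. Values are AC50s from Hill-equation modelling of qHTS titrations.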
row,SMILES,outcome
1,CCCCCCCCCC(=O)O,inactive
2,CN(C)Cc1ccccc1,inactive
3,COC(C)=O,inactive
4,C=Cc1ccccc1,inactive

# Assay: Cell Viability - LYMP2-010 (AID 981); note: nearly all actives have a fitted effect of over 55% in size
# Settings: LYMP2-010 lymphoblastoid cell viability, qHTS; series mostly up to 92.2 µM
# Method in brief: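 This 24 hr viability screen uses LYMP2-010 lymphoblastoid cells, quantifies ATP via luciferase luminescence, and derives AC50 from Hill fits of qHTS concentration-response data.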
row,SMILES,outcome
1,CCCCCCCCCC(=O)O,inactive
2,CN(C)Cc1ccccc1,inactive
3,COC(C)=O,inactive
4,C=Cc1ccccc1,inactive

# Assay: Cell Viability - LYMP2-012 (AID 982);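 note: cellular ATP by luciferase luminescence where a drop means cytotoxicity; cells exposed to compound for one day before reading; nearly all actives have a fitted effect of over 55% in size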
# Settings: LYMP2-012 lymphoblastoid cell viability qHTS; series mostly up to 92.2 µM
row,SMILES,outcome
1,CCCCCCCCCC(=O)O,inactive
2,O=C(O)CC(O)(CC(=O)O)C(=O)O,inactive
3,CN(C)Cc1ccccc1,inactive
4,COC(C)=O,inactive

# Assay: Cell Viability - LYMP2-014 (AID 983); note: nearly all actives have a fitted effect of over 50% in size
# Settings: LYMP2-014 lymphoblastoid cells, viability qHTS; series mostly up to 92.2 µM
# Method in brief: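 Quantitative HTS in lymphoblastoid cells: 24 hr compound exposure, then CellTiter-Glo ATP luminescence. Positive control was tetraoctylammonium bromide, 6.4pM to 92 uM.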
row,SMILES,outcome
1,CCCCCCCCCC(=O)O,inactive
2,O=C(O)CC(O)(CC(=O)O)C(=O)O,inactive
3,CN(C)Cc1ccccc1,inactive
4,COC(C)=O,inactive

# Assay: Cell Viability - LYMP2-016 (AID 984); note: nearly all actives have a fitted effect of over 55% in size
# Settings: LYMP2-016 lymphoblastoid cell viability, qHTS; series mostly up to 92.2 µM
# Method in brief: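 Human lymphoblastoid LYMP2-016 cells, 2500 per well, treated with compounds for 24 h at 37 C. Viability read as intracellular ATP by CellTiter-Glo luminescence after 30 min at room temperature; AC50 from Hill fits of concentration-response.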
row,SMILES,outcome
1,CCCCCCCCCC(=O)O,inactive
2,O=C(O)CC(O)(CC(=O)O)C(=O)O,inactive
3,CN(C)Cc1ccccc1,inactive
4,COC(C)=O,inactive
5,C=Cc1ccccc1,inactive

# Assay: Cell Viability - LYMP2-018 (AID 985); note: nearly all actives have a fitted effect of over 50% in size
# Settings: LYMP2-018 lymphoblastoid cells, viability (qHTS); series mostly up to 92.2 µM
# Method in brief: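 In this qHTS viability assay, cells are treated for 24 hr and cellular ATP is quantified by luciferase-based luminescence, with tetraoctylammonium bromide as positive control.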
row,SMILES,outcome
1,CCCCCCCCCC(=O)O,inactive
2,O=C(O)CC(O)(CC(=O)O)C(=O)O,inactive
3,CN(C)Cc1ccccc1,inactive
4,COC(C)=O,inactive
5,C=Cc1ccccc1,inactive

# Assay: Cell Viability - LYMP2-020 (AID 986); note: nearly all actives have a fitted effect of over 55% in size
# Settings: series mostly up to 92.2 µM
# Method in brief: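 Cells at 2500 per well receive a 24 hr compound exposure at 37 C. Viability is measured as ATP-dependent luciferase luminescence, with AC50 modeled from qHTS concentration-response curves.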
row,SMILES,outcome
1,CCCCCCCCCC(=O)O,inactive
2,O=C(O)CC(O)(CC(=O)O)C(=O)O,inactive
3,CN(C)Cc1ccccc1,inactive
4,COC(C)=O,inactive
